The list is not random: actives were taken first. Their share in the collection is about 2.4%.
TGFb SMAD3 inh: qHTS for Inhibitors of TGF-b. HepG2 CAGA-GFP TGF-b/SMAD3 reporter, GFP fluorescence, 18 h; TGF-beta stimulated, 500 pg/mL final. Potency, µM (titrated, usually from 46.1 µM), without a hit: at the top dose activity, negative = inhibition, most hits filed as inhibitors. 410,000 tested, 1.2% active; also: % is scaled to controls: 0 for no effect and ±100 for the full control effect; nearly all actives have a fitted effect of over 65% in size
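TGF-beta reporter screen: HEPG2 CAGA-GFP, 1% FBS, 500 pg/mL TGF-beta final, 18 h; per-cell GFP summed per well; curves fitted and categorized by class.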
Apoferritin bind: qHTS Assay for Identification of Novel General Anesthetics. apoferritin/1-aminoanthracene competitive binding, fluorescence. Potency, µM (doses to about 77.5 µM), for inactives: top-dose activity change, negative = displacement, most hits filed as inhibitors. 350,000 tested, 0.074% active. AID 485281, 2010; also: % is scaled to controls: 0 for no effect and ±100 for the full control effect; nearly all actives have a fitted effect of over 20% in size
Target sequence (P02791 2-175 limits assumed): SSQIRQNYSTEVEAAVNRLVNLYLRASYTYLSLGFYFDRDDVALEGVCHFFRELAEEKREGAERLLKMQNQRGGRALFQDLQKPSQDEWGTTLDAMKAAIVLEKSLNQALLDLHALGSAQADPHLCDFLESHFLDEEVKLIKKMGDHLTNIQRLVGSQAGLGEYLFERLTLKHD
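Steps: apoferritin (10 uM) was premixed with half-saturated 1-AMA in PBS, compounds were pin-transferred, plates stood 10 min at room temperature, fluorescence was read at 380/535 nm, and curves were fitted with a Hill equation.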
ATXN2 expr inh: Primary qHTS for Inhibitors of ATXN expression. HEK-293 ATXN2-luciferase reporter, luminescence, 24 h. Potency, µM (doses to about 57 µM), for the others: top-dose activity change, negative = inhibition, actives largely listed as inhibitors. 360,000 tested, 0.72% active. AID 1745845, 2022; also: % is scaled to controls: 0 for no effect and ±100 for the full control effect; nearly all actives have a fitted effect of over 55% in size
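ATXN2-luciferase reporter cells (luciferase flanked by upstream and downstream ATXN2 gene portions) were treated 24 h at 37 °C with compounds at up to 57 uM. SteadyGlo luminescence gave expression; GF-AFC fluorescence gave viability.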
ATXN viability: Viability Counterscreen for Primary qHTS for Inhibitors of ATXN expression | S2 cells (HEK-293 line with an ATXN2-luciferase reporter) viability, CellTiter-Fluor protease fluorescence, 24 h | Potency, µM (titrated, usually from 56.7 µM), most hits filed as cytotoxic | 400,000 tested, 0.49% active | AID 651635, 2014; also: nearly all actives have a fitted effect of over 40% in size
HepG2 viability: qHTS for Inhibitors of TGF-b: Cytotox Counterscreen; HepG2 CAGA-GFP viability, ATP luminescence, 18 h; Potency, µM (series often up to 46.1 µM), inactives show top-dose activity change, negative = cytotoxicity, usual class: cytotoxic; 410,000 tested, 0.76% active; AID 588856, 2011
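HepG2 CAGA-GFP cells (1000/well, DMEM with 1% FBS) received compound, then TGF-beta at 500 pg/mL final, and were incubated 18 hours at 37 degrees C. Viability was read by CellTiter-Glo luminescence. Media-only wells were set as complete cell-killing and DMSO as no toxicity.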
Starred values were filed as active, the others as inactive; i = inactive; ? = inconclusive; . = no result shown; [ ] = dose if it differs, or a comment. Calls follow the shape of the dose curve; as a rule, active = well fitted curve in the direction sought with a large enough effect; inconclusive = small, poorly fitted or top-dose-only effect, or another doubt; inactive = no such curve, though single readings can be large; an effect the other way counts as inactive or inconclusive. Potency is read from the fitted curve at half-maximal effect.

SMILES | TGFb SMAD3 inh | Apoferritin bind | ATXN2 expr inh | ATXN viability | HepG2 viability
O=C(CSc1ccc2nnc(-c3cccnc3)n2n1)Nc1ccccc1C(F)(F)F | -0.3% | -6.1% | 12.6% | i | 13.8%
O=C(Nc1ccccc1N1CCCCC1)c1ccc(-c2ccc(Cl)cc2)o1 | ? | -13.2% | 1.4% | i | 15.4%
COc1ccc(NC(=O)C2(C)Cc3c(-c4ccc5c(c4)OCO5)ccnc3O2)cn1 (stereo not drawn) | -21.0% | . | -13.2% | ? | -85.1%
CCOC(=O)Cn1nnnc1C(CC)N(Cc1cccs1)Cc1cc2cc(C)ccc2[nH]c1=O (stereo not drawn) | -17.2% | -8.0% | 2.9% | i | -38.2%
O=C(CCC(=O)NNC(=O)COc1ccccc1)NCc1ccccc1 | ? | -7.0% | -2.7% | i | 12.6µM*
Cc1ccc(C)c(N2CCN(C(=O)C3CCN(C(=O)c4cc5sccc5n4C)CC3)CC2)c1 | 10µM* | 6.8% | . | . | -18.5%
O=C(N/N=C/c1ccccc1O)NC12CC3CC(CC(C3)C1)C2 | 11.2µM* | ? | 20.7% | i | -128.3%
CCCCCCCCCS(=O)(=O)N/N=C/c1cccc([N+](=O)[O-])c1 | ? | 7.08µM* | -5.3% | i | -84.5%
CNC(=O)c1c(I)c(NC(=O)CCCCC(=O)Nc2c(I)c(C(=O)O)c(I)c(C(=O)NC)c2I)c(I)c(C(=O)O)c1I | . | . | -4.5% | i | .
CCc1ccc(S(=O)(=O)Nc2cc(SCC(=O)O)c(O)c3ccccc23)cc1 | ? | ? | . | i | 17.8µM*
COc1cc(O)oc1C=Nc1ccc(C(=O)O)cc1 | -3.3% | -17.7% | -30.8%[11.3 µM] | i | 14.1µM*
CC(C)(C)c1ccc(C(=O)N2CCCCCC2=O)cc1 | 13.0% | -10.5% | 6.31µM* | i | -19.8%
Cc1ccc(Cn2c(C)c3cnn(CC(=O)O)c(=O)c3c2C)cc1 | . | -5.0% | . | . | -0.1%
Clc1cccc(-c2nc3ccc(Cl)cn3c2Cc2ccsc2)c1 | 15.8µM* | . | 46.0% | i | -40.7%
Cc1ccc(SCCC(=O)OCn2nnc3ccccc3c2=O)cc1 | 3.4% | ? | -17.0% | i | -12.2%
Cc1c(C#N)c(NC(=O)CCl)n(Cc2ccc(F)cc2)c1C | 17.8µM* | -6.8% | ? | 21.2µM* | 11.2µM*
C[n+]1cc2c3c(ccc2c2ccc4cc5c(cc4c21)OCO5)OCO3 | 1.41µM* | -20.0% | 1.58µM* | 2.82µM* | -105.0%
CN(CC(=O)Nc1ccc(Cl)cc1)C1CCCCC1 | -9.8% | ? | . | i | -20.5%
Cc1ccc(C)c(N2CCN(C(=O)c3cc4sccc4n3C)CC2)c1 | ? | -8.5% | 13.0% | i | -7.1%
O=C(N/N=C/c1ccccc1O)C1CC(=O)N(c2ccc(Cl)cc2)C1 (stereo not drawn) | -27.6% | -13.7% | 6.31µM* | i | -12.7%
CCCc1c(C(=O)N/N=C(\C)c2ccccn2)nnn1-c1nonc1N | -1.3% | . | . | i | 10µM*
Cn1c(=O)[nH]c(=O)c2[nH]c(CN3CCN(Cc4ccccc4)CC3)nc21 | 15.1% | -11.1% | 2.5% | i | 0.5%
O=C(NCCc1nnc2n1CCN(Cc1ccsc1)CC2)c1ccc(F)cc1 | . | . | . | i | .
CCc1cc2c(=O)[nH]c(-c3ccccn3)nc2s1 | 5.01µM* | -4.3% | ? | 5.62µM* | -30.6%
O=C(C[n+]1cccc2cccc(O)c21)c1ccc(Br)cc1 | -9.5% | . | . | . | -7.9%
SMILES | TGFb SMAD3 inh | Apoferritin bind | ATXN2 expr inh | ATXN viability | HepG2 viability
CCOC(=O)C(CC)(CC)C(=O)/C=C/c1cccc(Br)c1 | 14.1µM* | . | ? | ? | -115.8%
CC(C)(C)n1ncc2c(=O)n(Cc3ccc(F)cc3F)cnc21 | 5.2% | . | . | . | -23.9%
Cn1c(=O)c(F)c(Nc2ccc(I)cc2F)c2c(=O)n(C[C@@H](O)CO)cnc21 | . | . | -11.3% | . | .
O=C(CC1C(=O)NCCN1Cc1cccc(F)c1F)NCCCC1CCCC1 (stereo not drawn) | -17.2% | 31.6µM* | 9.1% | i | 2.5%
CCCCN(CCCC)c1ccc(Cn2ccc3ccccc32)cc1 | 17.8µM* | . | . | . | -72.0%
Fc1cccc(/C=C2\CCCC3=C2NC(=S)NC3c2cccc(F)c2)c1 (stereo not drawn) | 8.91µM* | 1.0% | . | i | -12.4%
COc1ccc(/C=C2\C(=O)ON=C2c2ccccc2)cc1 | -29.7% | -10.8% | ? | 20µM* | -42.6%
CCOc1ccc(Nc2nc(N)c(C(=O)c3ccccc3Cl)s2)cc1 | 3.55µM* | -4.0% | . | . | -45.6%
CC1(C)OC(=O)C(=CNNc2c(Cl)cc(Cl)cc2Cl)C(=O)O1 | -13.7% | -9.0% | 15.4% | . | 0.1%
Cc1ccc(/C=C2\S/C(=N/S(=O)(=O)c3cccs3)NC2=O)cc1 | 11.1% | -2.6% | . | i | 2.8%
CCC1CCCCN1CCCNC(=O)c1ccc2c(c1)N(Cc1cccc(Cl)c1)C(=O)c1ccccc1S2(=O)=O (stereo not drawn) | 10µM* | 1.3% | . | . | -100.3%
COc1cc2c(cc1OC)CN(CC(=O)Nc1ccc(C)c(S(=O)(=O)N3CCOCC3)c1)CC2 | 15.1% | -13.3% | . | i | 4.7%
COc1ccc(NC(=O)CSc2ccc3nnc(-c4cccnc4)n3n2)cc1OC | -1.6% | -3.9% | -3.3% | i | 1.3%
Oc1ccccc1C1OCC2(CO1)COC(c1ccccc1O)OC2 (stereo not drawn) | -15.0% | -3.9% | 7.4% | i | -30.1%
N/C(=N\S(=O)(=O)c1cc(C(F)(F)F)cc(C(F)(F)F)c1)c1ccncc1 | 4.6% | -16.6% | -8.3% | i | -28.9%
Cc1ccccc1-c1nc2c(=O)n(C)c(=O)nc-2n(C)n1 | 0.631µM* | . | . | . | 1.12µM*
COc1ccc(-c2nnc(C3CCN(S(=O)(=O)c4ccc(C)c(C)c4)CC3)o2)cc1 | -23.4% | 1.6% | -14.1% | i | -2.1%
COc1ccccc1Cc1c(-c2ccc(OC)c(OC)c2)nc2ccc(C)cn12 | ? | . | 0.0% | 22.4µM* | -18.6%
Cc1c(C(=O)Nc2nccs2)sc2nc(-c3cccs3)cc(C(F)(F)F)c12 | -1.2% | 1.2% | 25.1µM* | ? | -36.8%
CC(=O)c1ccc(NC(=O)c2noc3c2CCC3)cc1 | -0.2% | -2.3% | 3.98µM* | i | -8.1%
Cc1cc2nc3c(=O)n(C)c(=O)n(C)c3nc2cc1N=CN(C)C | 33.7% | 66.8% | 4.4% | i | -28.3%
Cc1ccccc1N1CCN(Cc2c[nH]c3ccccc23)CC1 | ? | -22.8% | ? | ? | 10µM*
C[n+]1ccc(/C=C/c2ccc([N+](C)(C)C)cc2)c2ccccc21 | 4.47µM* | . | . | . | -69.0%
COc1cc(C(=O)Oc2ccccc2/C=N/NC(=O)c2ccc(C)c(Cl)c2)cc(OC)c1OC | ? | -14.3% | ? | ? | -48.0%
CCOC(=O)c1cc(CC)sc1NC(=O)c1ccc(N2C(=O)CCC2=O)cc1 | -0.6% | 5.9% | -3.3% | i | 3.55µM*
